Screening data as filed in PubChem.
LASV entry inh: qHTS for Inhibitors of binding or entry into cells for Lassa Virus; Lassa virus pseudotype entry inhibition, cell reporter; Potency, µM (top dose mostly 37.9 µM), without a hit: at the top dose activity change, negative = inhibition, actives largely listed as inhibitors; actives 1.2% (n = 300,000); calls by dose curve; tested in HEK293 cells; further: potency means the concentration at half of the fitted maximal effect; on the % scale 0 is the no-effect control and ±100 the full control effect; nearly all actives have a fitted effect of over 50% in size
HCMV antiviral: qHTS Assay for inhibitors of the human cytomegalovirus (HCMV); HFF cells, HCMV-luciferase reporter, 72 h; active compounds read low; activity change, negative = inhibition, % at 57.5 µM; actives 4.5% (n = 410,000); AID 1259415, 2018; in the data active means activity change below about -60%; inconclusive means no clear call, values can overlap the other calls; inactive means above about -39%; further: on the % scale 0 is the no-effect control and ±100 the full control effect
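Inhibition of viral replication was scored as loss of reporter luminescence in HFFs infected with HCMV-luciferase (MOI 1 PFU/cell) for 72 h; compounds tested at 2 doses, normalized to buffer and Salinomycin controls.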
HCV inhibitor: qHTS Assay for Inhibitors of Hepatitis C Virus (HCV); Huh7.5.1 HCVcc-Cre infection, luciferase reporter, 44 h; Potency, µM (top dose mostly 41.8 µM), for the others: at the highest dose activity change, negative = inhibition, actives largely listed as inhibitors; actives 3.4% (n = 340,000); AID 651820, 2012; active means well fitted inhibition curve with a large enough effect; inconclusive means small, poorly fitted or top-dose-only effect, or another doubt; inactive means no such curve, though single readings can be large or run the other way; further: potency means the concentration at half of the fitted maximal effect; on the % scale 0 is the no-effect control and ±100 the full control effect
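1,000 cells/well; 4 h culture; + compound; + HCVcc-Cre (~0.5 moi); 44 h; luciferase substrate, RT 15 min; read 15 sec.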
SARS PLP yeast: qHTS of Yeast-based Assay for SARS-CoV PLP | S. cerevisiae expressing SARS-CoV PLpro, growth rescue | Potency, µM (highest dose often 32.9 µM), for the others: at the highest dose activity, positive = growth rescue, hits mostly activators | actives 0.19% (n = 330,000) | AID 485353, 2010; calls by dose curve; further: potency means the concentration at half of the fitted maximal effect; 0% is about no effect; nearly all actives have a fitted effect of over 55% in size
Marburg entry inh: qHTS for inhibitors of binding or entry into cells for Marburg Virus; Marburg virus pseudotyped entry inhibition, cell reporter; Potency, µM (titrated, usually from 37.8 µM), inactives show at the highest dose activity change, negative = inhibition, most hits filed as inhibitors; actives 1.8% (n = 300,000); AID 540276, 2011; calls by dose curve; tested in HEK293 cells; further: potency means the concentration at half of the fitted maximal effect; on the % scale 0 is the no-effect control and ±100 the full control effect
FMDV antiviral: High Throughput Screening for Foot and Mouth Disease Virus Antivirals | FMDV antiviral cell-based qHTS | Potency, µM (highest dose often 57.9 µM), without a hit: top-dose activity change, negative = inhibition, most hits filed as inhibitors | actives 1.2% (n = 410,000) | AID 1159524, 2015; calls by dose curve; tested in HEK293T cells; further: read-out not given here; potency means the concentration at half of the fitted maximal effect; on the % scale 0 is the no-effect control and ±100 the full control effect; nearly all actives have a fitted effect of over 45% in size
* marks the source's active call; other numbers are inactive results; ? = inconclusive; · = not tested or not shown; ! = not active in a repeat; [ ] = another dose, or the depositor's remark. Compounds with a hit are over-represented: about 8% of the library has one in this group of screens.

SMILES	LASV entry inh	HCMV antiviral	HCV inhibitor	SARS PLP yeast	Marburg entry inh	FMDV antiviral
Cc1ncc2c(c1CNC(=O)CN1CCCCC1)CCN(C(=O)c1ccc(F)cc1Cl)C2	·	·	·	·	·	5%
CC1Sc2ccc(S(=O)(=O)N3CCC(C(=O)N(C)Cc4ccccc4)CC3)cc2NC1=O (stereo not given)	-4%[46.1 µM]	-64*	?	-3%	?	-42%
COc1ccccc1NC(=O)Cc1c(C(=O)O)[nH]c2ccc(Cl)cc12	15%[46.1 µM]	-26	·	·	·	-23%
Cc1sc(NC(=O)/C=C/c2ccc3c(c2)OCO3)nc1-c1ccccc1	?	?	?	21%	?	6.3µM*
COc1ccc(NC(=O)C2(C)CCN2C(=O)C(C)C)cc1F (stereo not given)	·	-17	·	·	·	-3%
CC(=NNC(=S)N1CC2CCC(CC2)C1)c1nccs1	?	-63*	?	·	?	-11%
COc1cc(=O)n2c(c1C(=O)N(C)Cc1ccsc1)CCN(Cc1c(C)nn(C)c1Cl)CC2	·	·	·	·	·	0%
Cc1cc(C)c(S(=O)(=O)N2CCN(C(=O)CC(C)n3nc(C)nc3C)CC2)c(C)c1 (stereo not given)	·	-74*	·	·	·	-21%
COc1ccc(C(=O)N/N=C/c2ccc(N(C)c3ccccc3)cc2)cc1	·	-37	7.1µM*	·	·	32µM*
COc1ccc(-c2cn3c(n2)sc2cc(C(=O)Nc4cc(Cl)ccc4C)ccc23)cc1	-9%[46.1 µM]	·	·	·	·	35%
COC(=O)CSc1ncc(S(=O)(=O)c2ccccc2)c(=O)[nH]1	-12%[46.1 µM]	8	14%	1%	13%[46.1 µM]	-13%
OCC(Cc1ccccc1)Nc1c2ccccc2nc2ccccc12 (stereo not given)	6%	-63*	-13%	17%	?	?
COc1ccc(CN(CC(O)COCc2ccccc2)S(=O)(=O)c2ccccc2Br)cc1OC (stereo not given)	·	-22	11µM*	22%	·	-8%
O=C(COc1ccc(Cl)cc1)NCCc1csc(-c2cccc(F)c2)n1	21%[46.1 µM]	12	·	·	·	-18%
O=C(N/N=C/C(Br)=C\c1ccccc1)c1ccc2nc[nH]c2c1	-23%	-76*	?	-23%	?	8%
CSCCC(NC(=O)c1ccccc1Br)C(=O)NNC(=O)c1cc(C)oc1C (stereo not given)	·	-63*	-14%	1%	·	-23%
Cc1ccccc1C(=O)N1CCN(c2ccc(NC(=S)NC(=O)c3ccco3)cc2)CC1	·	-87*	6%	-10%	·	25µM*
O=C1c2ccccc2C(=O)C1c1ccc2ccccc2n1	5.8µM*	-30	9%	-7%	?	?
COc1ccc(OC)c(-c2cc(-c3cccnc3)nc(N)c2C#N)c1	?	110	?	-1%	1.4µM*	?
COC(=O)/C=C1/N/C(=N\c2nc(C)cc(C)n2)N(c2cccc(C)c2)C1=O	?	?	5%	6%	-2%	28µM*
O=C(CSCc1c(Cl)cccc1Cl)Nc1ccccc1-c1ccccc1	?	-66*	?	16%	?	-19%
CCOC(=O)C1=C(C)NC(=S)NC1c1ccc(-c2ccc(Cl)cc2)o1 (stereo not given)	-5%	-32	?	-3%	13µM*	?
O=C(CN1C(=O)c2ccccc2S1(=O)=O)c1ccccc1F	?	?	4%	3%	?	?
Oc1ccc2c(c1)CCCC1(CCCO1)O2 (stereo not given)	·	0	·	·	·	·
COc1ccc2[nH]c3c(c2c1)CCN1C(=O)N([C@@H](C)C(=O)NCc2ccccc2OC)C(=O)[C@]31C	·	17	13µM*	-1%	·	-27%
SMILES	LASV entry inh	HCMV antiviral	HCV inhibitor	SARS PLP yeast	Marburg entry inh	FMDV antiviral
Cc1ccc(C(=O)c2coc3ccc(O)c(Cl)c23)cc1	?	57	-10%	-9%[6.58 µM]	-1%	-14%
Cc1onc(-c2ccccc2Cl)c1C(=O)NC(=S)Nc1ccccc1C(N)=O	4%	?	11%	-16%	-5%	1%
CCOc1cccc(C2CC(=O)Nc3cc4c(cc32)OCCO4)c1 (stereo not given)	?	-22	·	·	2.2µM*	0%
COc1ccc(NC(=O)[C@H](Cc2c[nH]c3ccccc23)NC(=O)[C@@H]2Cc3ccccc3CN2)cc1	·	·	?	11%	·	-4%
O=C(NCc1ccc(F)cc1Cl)c1cc(=O)[nH]c2ccc(S(=O)(=O)N3CCCCC3)cc12	1%[46.1 µM]	-14	·	·	·	-14%
COC(=O)C1CCC(=O)N1C(c1ccc(OC)cc1)c1cc(OC)c(OC)c(OC)c1 (stereo not given)	?	-81*	?	·	?	0%
COc1cc([N+](=O)[O-])cc(/C=N/NC(=O)CSc2nnc(-c3ccccc3)n2C)c1O	-5%	·	?	0%	23%[46.1 µM]	51%
CCc1ccc(S(=O)(=O)/N=C2\C=C(Nc3ccc(O)cc3)C(=O)c3ccccc32)cc1	4.5µM*	·	?	-15%	?	35µM*
CN(C)c1ccc(CNC(=O)CN(C)S(=O)(=O)c2ccc3c(c2)c(=O)n(C)c(=O)n3C)cc1	-11%[46.1 µM]	-24	15%	1%	?	-11%
COc1cc2c(cc1NC(=O)c1cccc([N+](=O)[O-])c1)oc1ccccc12	?	?	?	0%	?	13µM*
Cc1ccc2nc3c(cc(C(=O)NCc4ccco4)c(=N)n3Cc3ccco3)c(=O)n2c1	3%[46.1 µM]	-61*	4.5µM*	0%	?	4%
Cc1cc(OCC(=O)Nc2ccccc2N2CCOCC2)c(C(C)C)cc1Cl	·	-66*	?	-5%	·	?
S=C(NCc1ccco1)Nc1ccc(Cl)cc1Cl	-1%	-74*	-14%	?	6%	42%
Cc1ccc2c(c1)N(C(=O)CCC(=O)NCCN1CCOCC1)CC(C)O2 (stereo not given)	·	19	10%	2%	·	-23%
CCOC(=O)c1c(Nc2ccc(Cl)cc2)sc(/C=C2\C=Nc3ccccc32)c1O	-26%	-73*!	?	6%	?	7%
CC1CCN(C(=O)CCC(=O)Nc2ccc([N+](=O)[O-])cc2)CC1	·	-4	·	·	·	-6%
CN(CCc1ccccc1)c1cc2c(c3c1ccn3C)C1CCC2C1 (stereo not given)	·	-31	·	·	?	-23%
O=C(NC1CCCCCC1)c1cc2c(Cl)nc3ccccc3c2s1	20%[46.1 µM]	-1	·	·	26%[46.1 µM]	-2%
CCC(C(=O)Nc1cccc(Cl)c1C)n1nc(C)c2sc3ccccc3c2c1=O (stereo not given)	6%[46.1 µM]	-10	·	·	-10%[46.1 µM]	-5%
CCOC(=O)C(/C(C)=N/NC(=O)C1CC1c1ccccc1)C(C)C (stereo not given)	2.1µM*	27	-1%	-4%	25%	?
